Screening results: PubChem BioAssay, Broad Institute
aSyn UTR act: Activators via SNCA 5'UTR binding, MLPCN; alpha-synuclein 5'UTR reporter, activators screen; activity score, % (tested at 7.5 µM), hits read low; 7.1% of 300,000 active; AID 1814; in the data active means activity score below about -60%
* marks the source's active call; other numbers are inactive results; + = active, no number. Not all results are given here.

SMILES | aSyn UTR act
O=C(NC1CCCCC1)c1cc2cc(Br)ccc2o1 | -138.3*
CCn1nnc(NC(=O)c2sc3ccccc3c2Cl)n1 | -82.5*
O=C(Nc1ccc(Cl)c(Cl)c1)N1CC=CCC1 | -121.6*
O=C(c1cc(-c2ccc3c(c2)OCO3)on1)N1CCCCC1 | 60.6
Cc1ccc(-n2ncc3c(N4CCCC(C)C4)ncnc32)c(C)c1 (centres undefined) | -124.8*
CC(=C/c1ccccc1)/C=N/NC(=O)c1cnccn1 | -190.0*
Cc1ccc(/C=N/Nc2ccc(F)cc2F)s1 | -179.5*
COc1ccc(C(NC(C)=O)c2cc(Cl)c3cccnc3c2O)cc1 (centres undefined) | 75.9
Cc1ccc(NC(=O)c2ccc(CSc3nnnn3C)cc2)cc1 | -165.1*
O=c1c(Cl)c(NCCCO)cnn1-c1nc2ccccc2[nH]1 | -232.0*
CC#CC#Cc1cccc(=O)o1 | -116.3*
COc1ccc2c(c1)c(/C=N/Nc1nc3ccccc3[nH]1)c(C)n2C | -115.2*
Cc1ccc2oc(-c3ccco3)cc(=O)c2c1 | -170.5*
CCOc1ccc(C(=O)NC2=NCCS2)cc1 | -84.5*
CCc1ccc(NC(=O)N2CCCCCC2)cc1 | -123.6*
Cc1cccc2c1cnn2C(=O)Nc1ccccc1Cl | -142.6*
CCc1ccc(C(=O)Nc2cc(C)on2)o1 | -112.1*
CCc1ccc(C(=O)Nc2cc3c(cc2Cl)OCCCO3)cc1 | -172.2*
Cc1cccc(Nc2nc(-c3ccc(O)cc3O)cs2)n1 | -125.9*
O=C(CCc1nnc(Cc2cccc(C(F)(F)F)c2)o1)NCCc1ccccc1F | -70.9*
O=C(Nc1ccncc1)c1ccc2ccccc2c1 | -135.4*
O=C(NC(=O)c1ccccc1O)c1ccc(C(F)(F)F)cc1 | -69.0*
Cc1cccc(N=c2c([N+](=O)[O-])nn(-c3ccc(Cl)cc3)n2O)c1 | -67.6*
OC(COc1ccc(-c2ccccc2)cc1)CN1CCOCC1 (centres undefined) | -72.8*
CC(C)(C)C1CCc2c(sc3c2C(=O)NC(c2ccco2)N3)C1 (centres undefined) | -185.9*
SMILES | aSyn UTR act
c1csc(C2Nc3ccccc3-c3nc4ccccc4n32)c1 (centres undefined) | -82.6*
COC(=O)C(Cc1ccc(OC(=O)c2ccccc2Cl)cc1)N1Cc2ccccc2C1=O (centres undefined) | -87.5*
Cn1nnc(NC(=O)c2ccc(C(C)(C)C)cc2)n1 | -94.9*
Cc1c(/C(O)=C2/C(=O)C(=O)N(Cc3cccnc3)C2c2cccs2)cnn1-c1ccccc1 (centres undefined) | -152.3*
CCS(=O)(=O)n1nc(-c2ccc(Cl)cc2)nc1SC | -69.6*
CC(C)(C)c1ccc(C(=O)N2CCCC2)s1 | -64.0*
Cc1nn(-c2ccc(N3CCCCC3)nn2)c(C)c1CCC(=O)Nc1cccc(F)c1 | -119.5*
O=S(=O)(Cc1noc(-c2ccccc2Cl)n1)c1ccccn1 | -70.4*
CCOc1ccc(-c2n[nH]c(C(=O)NN)c2C)cc1 | -72.8*
CCN(CC)c1ccc(NC(=O)Nc2ccccc2C(F)(F)F)cc1 | -79.7*
CCOC(=O)C1(Cc2cccc(OC)c2)CCCN(C(=O)CCN2CCCO2)C1 (centres undefined) | -111.9*
C=CCn1c(=O)c2ccccc2n2c(SCc3nc4ccccc4s3)nnc12 | -97.4*
CCOc1ccc(-c2nnc(-c3ccc(OC)cc3)o2)cc1 | -76.1*
Cc1cc(C)nc(Nc2n[nH]c(COc3ccccc3)n2)n1 | -109.5*
O=c1cc(/C=C/c2c(F)cccc2Cl)[nH]c2ccccc12 | -102.4*
CC/C(=N\NC(=O)c1c[nH]c2ccccc12)c1cccs1 | -122.4*
COc1ccccc1/C=N\N=C(\N)c1ccccn1 | -175.4*
Cc1cc(N)n(-c2cc(C)c3ccccc3n2)n1 | -118.1*
Cc1sc(=NC(=O)c2ccco2)n(C)c1-c1ccc(Cl)cc1 | -101.3*
Cc1cc2nc(-c3ccc(NC(=O)C(C)C)cc3)oc2cc1C | -195.5*
CC1=NN(c2ccc(C)cc2)C(=O)/C1=C\c1ccc(Br)s1 | -65.5*
N/C(=N\OC(=O)COc1ccccc1Cl)c1ccc(Cl)cc1 | -89.6*
COc1ccc(N2CCN(c3nccs3)CC2)cc1 | -153.7*
CCC(=O)c1ccc(OCc2ccc(C(=O)OC)cc2)c(OC)c1 | -75.1*
Cc1ccc2nsnc2c1NC(=O)CCl | -82.3*
SMILES | aSyn UTR act
O=C1CCC/C(=N\NC(=O)c2ccc(COc3ccccc3-c3ccccc3)cc2)C1 | -71.2*
COc1ccccc1NC(=S)N/N=C/c1cccc(C)c1 | -66.4*
O=c1c2[nH]c3ccc(F)cc3c2ncn1CCC1=CCCCC1 | -120.5*
CN(C)c1ccc(NC(=S)NC(=O)/C=C/c2ccc(Cl)cc2)cc1 | -218.6*
CCC(=O)n1nc(-c2ccc(Cl)cc2)nc1SC | -103.6*
COc1ccc2c(c1)CCc1c(C(=O)N3CCOCC3)noc1-2 | -161.8*
Cc1ccc(C(=O)CC(c2cccs2)S(=O)(=O)c2ccc(C)cc2)cc1 (centres undefined) | -117.6*
CC(=O)NC(=S)Nc1ccc2oc(-c3cc(F)c(F)cc3Cl)nc2c1 | -111.2*
Cc1ccc(Cl)c2sc(NC(=O)C3=COCCO3)nc12 | -78.9*
CC(C)c1nnc(NC(=O)c2ccc3c(c2)OCO3)s1 | 57.1
CCN1CCN(c2c(Cl)cccc2NC(=O)c2ccc([N+](=O)[O-])o2)CC1 | 79.2
COc1ccc(/C=C2\CCC/C(=C\C=N\N(C)C)C2=O)cc1 | -427.3*
CCN(CC)S(=O)(=O)c1cc([N+](=O)[O-])ccc1NNC(=O)Nc1ccc(Cl)c(Cl)c1 | 58.4
N#Cc1ccc(-c2ccc(OCC3CNC(=O)O3)cc2)cc1 (centres undefined) | -74.7*
NC(=O)c1ccc2nc(NC(=O)c3ccc(N)cc3)sc2c1 | -78.7*
Cn1c(C(=O)NCc2cccs2)cc2oc3ccccc3c21 | -261.5*
CC1CCN(C(=O)CSc2nc3ccccc3[nH]2)CC1 | -105.1*
Cc1csc(NC(=O)c2cc(C)oc2C)n1 | -128.5*
NC(=O)N=Nc1c2[nH]c3ccccc3nc-2c2ccccc12 | +
CCN1CCN(c2cc(C)c3cc(NC(=O)c4cccs4)ccc3n2)CC1 | -109.0*
CC(=O)c1ccc(N/N=C(/C(N)=O)C2=NC(C)(C)Cc3ccccc32)cc1 | 56.4
C(=C\c1ccccc1)/C=N/N1CCN(c2ccccn2)CC1 | -152.9*
Cc1cc(Cl)ccc1NC(=S)Nc1ccccn1 | -90.9*
NC1=NC2=C(CCCC2)C2(CCCCC2)S1 | 76.6
Cc1ccc(NC(=S)N2CCCC(O)C2)cc1 (centres undefined) | -62.6*
SMILES | aSyn UTR act
O=c1[nH]c(/C(Cl)=C/c2cccc(F)c2)nc2cc(C(F)(F)F)ccc12 | -161.9*
CC(=O)Nc1ccc2nc(NC(=O)COc3ccccc3Cl)sc2c1 | -69.4*
O=C(Nc1ccc(C(F)(F)F)cn1)Nc1cccs1 | -75.9*
NC(=O)c1ccccc1NC(=O)/C=C/c1ccc(Cl)cc1 | -109.5*
O=C(Nc1nc(-c2ccccc2)cs1)c1ccccc1NS(=O)(=O)c1ccc(F)cc1 | 63.2
CSCc1ccc(C(=O)NCCSc2ccc(Br)cc2)cc1 | -96.2*
COc1cc(/C=C(/C#N)c2nc3ccccc3[nH]2)ccc1OCC(=O)Nc1ccccc1C(C)C | 103.5
COc1cc(/C=N/NC(=O)c2ccoc2C)cc(OC)c1O | -90.0*
CSc1ccccc1NC(=O)C(=O)c1c[nH]c2ccccc12 | -146.0*
COc1ccc(Nc2ncnc3sc(C)cc23)c(OC)c1 | -82.1*
CC(=O)Nc1ccc(N=Nc2ccccc2)cc1 | -179.1*
Cc1cccc(NC(=O)c2cnn(-c3ccccc3)c2C)c1C | -128.8*
CN1CCN(CC(=O)Nc2nc(-c3c[nH]c4ccccc34)cs2)CC1 | -62.5*
CCNC(=S)N/N=C/c1sccc1C | -71.4*
CCC1(c2ccc(Cl)cc2)NC(=S)N(c2ccccc2)N1 (centres undefined) | -71.4*
N#C/C(=C/Nc1ccccc1)c1ccsc1 | -78.7*
